Data: PubChem BioAssay (NCATS)
Results filed as inconclusive are left out. A number with no mark means an inactive call. The source made the active and inactive calls. Calls follow the shape of the dose curve; as a rule, active = well fitted inhibition curve with a large enough effect; inconclusive = small, poorly fitted or top-dose-only effect; inactive = flat fitted curve, though single readings scatter.

system: Zika virus NS2B-NS3 protease; test: Primary screen GU AMC qHTS for Zika virus inhibitors (AID 1347154); details: Zika NS2B-NS3 unlinked protease, AMC fluorogenic substrate; series mostly up to 54.1 µM; activity change, negative = inhibition: at the top concentration;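 also: 0% = no-inhibitor control and -100% = no-enzyme control; nearly all actives have a fitted effect of over 70% in size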
Outline: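 Unlinked Zika NS2B hydrophilic domain–NS3 protease complex at 25 nM in 10 mM Tris-HCl pH 8.0, 0.01% Tween 20, with an AMC peptide substrate. Fluorescence change (340/450 nm) over 15 min at room temperature, normalized to controls, fitted to 4-parameter Hill.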

First: O=C(N/N=C/c1ccc([N+](=O)[O-])o1)c1ccc(O)cc1
Second: COc1ccc(/C=N/NC(=O)c2ccncc2)cc1OC
The “activity change, negative = inhibition” value of the first is lower: -7.08% for the first, 1.1% for the second.

Going from CCCCNC(=O)NS(=O)(=O)c1ccc(N)cc1 to Cc1cc(NS(=O)(=O)c2ccc(N)cc2)nc(C)n1, the “activity change, negative = inhibition” value rises from -2.75% to 1.04%.

Compared with CCCCCCCCCCCCCCCCO, CCCCCCCCCCCCCCCC(=O)O is lower in “activity change, negative = inhibition” value: -10.8% for the first, -23.1% for the second.

Compared with CN(C)CCN1C(=O)c2ccccc2N(C)c2ccccc21, c1ccc(-c2nc[nH]c2-c2ccccc2)cc1 is higher in “activity change, negative = inhibition” value: 0.0491% for the first, 0.101% for the second.

First: C[C@]12CCC(=O)C=C1C=C[C@@H]1[C@@H]2CC[C@@]2(C)[C@H]1CC[C@@]21CCC(=O)O1
Second: CC(=O)O[C@]1(C(C)=O)CC[C@H]2[C@@H]3C=C(Cl)C4=CC(=O)CC[C@]4(C)[C@H]3CC[C@@]21C
The “activity change, negative = inhibition” value of the first is higher: 2.34% for the first, -9.07% for the second.

Going from C/C=C/c1ccc(O)c(OC)c1 to COc1cc(C(=S)N2CCOCC2)ccc1O, the “activity change, negative = inhibition” value rises from -7.13% to -4.72%.

First: Cc1ccc(-c2ncc(Cl)cc2-c2ccc(S(C)(=O)=O)cc2)cn1
Second: Cc1cc(CC(=O)O)c(C)n1-c1ccc(Cl)cc1
The “activity change, negative = inhibition” value of the first is higher: 4.38% for the first, -12.2% for the second.

Compared with CCC(C(=O)OCCOCCN(CC)CC)c1ccccc1 (centres undefined), CCCCC(CC)COC(=O)/C=C/c1ccc(OC)cc1 (centres undefined) is lower in “activity change, negative = inhibition” value: -0.17% for the first, -3.19% for the second.

Going from O=C1c2cccc3c2[C@H](CCC3)CN1[C@@H]1CN2CCC1CC2 to Cc1cccc(C)c1NC(=O)CN1CCCC1, the “activity change, negative = inhibition” value rises from -4.94% to -0.315%.

First: NC1CCN(c2nc3c(cc2F)c(=O)c(C(=O)O)cn3-c2ccc(F)cc2F)C1 (centres undefined)
Second: COc1ccc2c(c1)c1c3n2CCN(C)C3=NCC1
The “activity change, negative = inhibition” value of the first is lower: -7.43% for the first, -4.66% for the second.

Compared with CCCCN1C[C@H](O)[C@@H](O)[C@H](O)[C@H]1CO, OC[C@H]1O[C@@H](Oc2ccc(O)cc2)[C@H](O)[C@@H](O)[C@@H]1O is lower in “activity change, negative = inhibition” value: 5.37% for the first, -0.61% for the second.

Compared with CC(=O)N[C@@H](CCC(=O)O)C(=O)O, C[C@@H](O)[C@H]1C(=O)N2C(C(=O)O)=C(S[C@@H]3CN[C@H](CNS(N)(=O)=O)C3)[C@H](C)[C@H]12 is lower in “activity change, negative = inhibition” value: -0.444% for the first, -4.18% for the second.

Compared with Cc1cc(C)cc(OCC2CNC(=O)O2)c1 (centres undefined), CCOC(=O)[C@@](C)(N)Cc1ccc(O)c(O)c1 is lower in “activity change, negative = inhibition” value: 0.943% for the first, -3.42% for the second.

Compared with O=[N+]([O-])c1cccc(S(=O)(=O)NCCNS(=O)(=O)c2cccc([N+](=O)[O-])c2)c1, NS(=O)(=O)c1ccc(Cl)c(S(N)(=O)=O)c1 is higher in “activity change, negative = inhibition” value: -2.57% for the first, -0.458% for the second.

First: Nc1nc(N)c(-c2ccccc2)s1
Second: Cc1c[nH]c2ccccc12
The “activity change, negative = inhibition” value of the first is higher: 0.847% for the first, -3.13% for the second.

First: CC(C)Cn1cnc2c1c(=O)n(C)c(=O)n2C
Second: CC(C)[N+](C)(C)CC(O)COc1cccc2ccccc12 (centres undefined)
The “activity change, negative = inhibition” value of the first is higher: 0.981% for the first, -7.95% for the second.

Going from CCN1CCN(C(=O)N[C@@H](C(=O)N[C@@H]2C(=O)N3C(C(=O)O)=C(CSc4nnnn4C)CS[C@H]23)c2ccc(O)cc2)C(=O)C1=O to CCCN(CCc1cccs1)[C@H]1CCc2c(O)cccc2C1, the “activity change, negative = inhibition” value falls from 6.59% to -11.5%.

O=c1[nH]c(=O)n([C@H]2C[C@H](O)[C@@H](CO)O2)cc1F was tested, and the “activity change, negative = inhibition” value was 0.413%.

In the case of COC(=O)C(c1ccccc1Cl)N1CCc2sccc2C1 (centres undefined), the Potency was “inactive”.
With COc1ccccc1N1CCN(CCCCNC(=O)c2ccc(-c3ccc(C(C)=O)cc3)cc2)CC1 the Potency was “inactive”.
With CCc1cc(Cl)c(OC)c(C(=O)NC[C@@H]2CCCN2CC)c1O the Potency was “inactive”.
O=C1C(=O)c2ccccc2C(O)=C1C1CCC(c2ccc(Cl)cc2)CC1 (centres undefined) was tested, and the Potency was “inactive”.
